Measurements: PubChem BioAssay AID652039 (The Scripps Research Institute Molecular Screening Center, 2013)
In all, about 370,000 compounds went through this assay and about 3,300 (0.89%) were called active. Many of the other results were omitted from the sample, so actives are more common in it than they were. Unmarked numbers belong to inactive results.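 Rule for the calls: active = activation above the mean of all tested compounds plus 3 SD, computed per campaign excluding outliers beyond control limits (cut at about 13% in these data); inactive = the rest.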

These compounds were tested against Kallikrein-7 (Homo sapiens) (UniProt P49862) (assay: activation of human kallikrein-7 proenzyme – biochemical, fluorescence intensity, primary screen (AID 652039)). Details: purified proKLK7, EDANS-DABCYL substrate fluorescence; at 7 µM; stronger effect = higher value; 100% is mature enzyme control, 0% vehicle.
Kallikrein-7 (Homo sapiens), sequence (P49862 whole entry, looked up): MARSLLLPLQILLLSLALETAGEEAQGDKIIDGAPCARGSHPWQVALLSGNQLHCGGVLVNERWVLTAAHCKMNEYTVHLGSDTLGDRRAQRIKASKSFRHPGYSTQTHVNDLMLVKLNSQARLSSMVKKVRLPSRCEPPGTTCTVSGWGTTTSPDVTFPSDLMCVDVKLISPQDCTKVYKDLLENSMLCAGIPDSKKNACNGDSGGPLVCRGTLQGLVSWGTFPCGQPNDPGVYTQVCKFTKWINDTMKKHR
Compound `COCc1cc(=O)[nH]c(-c2ccc(C(F)(F)F)cc2)n1` has an activation of 0.23%. `Cc1ccc(-n2c(COc3ccccc3)nnc2SCC(=O)Nc2ccc3c(c2)OCCO3)cc1` was tested, and the activation was 0.98%. `CCCn1nc2cc(C(=O)NCc3ccccc3)ccc2c1OCC` was tested, and the activation was 9.49%. Work on `Cc1cc(N2CCN(C)CC2)nc2ccc(NC(=S)N3CCOCC3)cc12` yielded an activation of 7.61%. For `CC(=O)N1CCN(C(=O)c2cc(-c3ccc(C)o3)nc3ccccc23)CC1`, the activation was 35.2% (active). `O=C(CCCCCN1C(=O)C2C3C=CC(C3)C2C1=O)Nc1ccccc1` (configuration not stated) gave an activation of -1.05%. `O=C(Nc1cccc(Cl)c1)OC1CC2CC1[C@H]1CCCCN1[C@H]2Cc1ccccc1` (some centres not stated) gave an activation of -0.47%. With `N#CCC[C@H]1CC[C@]2(CCCN(Cc3ccc(Cl)cc3)C2)O1` the activation was 0.36%. Work on `CS(=O)(=O)N(CC(O)Cn1c2ccccc2c2ccccc21)c1cccc2ccccc12` (configuration not stated) yielded an activation of -1.25%. Work on `Cc1ccc(-n2c(SCC(=O)Nc3cccc4ccccc34)nnc2-c2ccco2)cc1` yielded an activation of -0.44%. `CCOCCCNC(=S)Nc1ccc2nc(N3CCN(CC)CC3)cc(C)c2c1` gave an activation of 2.27%. `COc1cccc(-c2ccc3c(c2)S(=O)(=O)c2cccc(C(=O)O)c2C3=O)c1OC` gave an activation of -0.11%. With `O=C(NCCc1c[nH]c2ccccc12)OCc1cn(-c2c(F)cccc2F)nn1` the activation was 0.33%. `Cc1ccc(C)c(NC(=O)CCS(=O)(=O)c2ccccc2)c1` gave an activation of -0.69%. For `Cc1ccc(-n2c(SCC(=O)Nc3cccc4ccccc34)nnc2-c2ccccn2)cc1`, the activation was -0.1%. `O=C(/C=C/[C@H]1O[C@@H](n2cnc3c(NC(=O)c4ccccc4)ncnc32)[C@H](O)[C@@H]1O)NCc1ccccc1` gave an activation of 0.53%. `CCC(C)(C)NC(=O)C(c1ccccn1)N(C(=O)c1csnn1)c1ccccc1` (configuration not stated) gave an activation of 0.19%. `CC(=O)Nc1ccc(NC(=O)c2ccc3c(c2)C(=O)N(c2ccccc2C)C3=O)cc1` gave an activation of -0.23%. Work on `COc1cccc(C(=O)OCc2cc(=O)oc3c(C)c(C)ccc23)c1OC` yielded an activation of 0.12%. Compound `COc1ccc(CCNC(=O)COC(=O)c2cc(=O)c3ccccc3o2)cc1` has an activation of 0.13%. `COc1ccc(C(=O)CSc2nnc(-c3cnccn3)n2-c2ccc(C)cc2)cc1` was tested, and the activation was 0.34%. `Cc1ccc(-n2c(SCC(=O)Nc3ccc(S(=O)(=O)Nc4nccs4)cc3)nnc2-c2cccnc2)cc1` was tested, and the activation was 0.82%. With `O=C1NC(c2cccc(Cl)c2)Nc2ccccc21` (configuration not stated) the activation was 13.9% (active). In the case of `CC(=O)Nc1cc2ccc(OC(C)=O)cc2oc1=O`, the activation is reported as 383% (active). For `COc1cccc(OCc2cc(/C=N/NC(=O)c3nc(Cl)c(Cl)c(N)c3Cl)ccc2OC)c1`, the activation was 48.2% (active). In the case of `C=CCOc1cccc(C2NC(=O)c3ccccc3O2)c1` (configuration not stated), the activation is reported as -1.97%. `O=C(NCCO)c1cccc(-c2cccc3nccn23)c1` was tested, and the activation was 1.32%. `O=C(NN1CCOCC1)c1cccc(F)c1` was tested, and the activation was 0.32%. `Cc1ccc(S(=O)(=O)c2cc3c(=O)n4cccc(C)c4nc3n(CCc3ccccc3)c2=N)cc1C` gave an activation of 0.37%. In the case of `COc1ccc(-c2cc(C(F)(F)F)nc(S(C)(=O)=O)n2)cc1OC`, the activation is reported as 15.4% (active). Work on `CC(C)CNC(=O)OCc1cn(Cc2ccc(F)cc2)nn1` yielded an activation of -0.65%. For `CC(C)(C)c1ccc(CSc2nnc(-c3cccs3)o2)cc1`, the activation was -0.23%. For `Cn1c(=O)c2cc(NC(=O)NCCc3cccs3)ccc2n1Cc1cccc(C(F)(F)F)c1`, the activation was -1.5%. Compound `Cc1ccc(Cn2cc(CN3[C@@H](CC(C)C)COc4ccc(Cl)cc4S3(=O)=O)nn2)cc1` has an activation of 0.91%. `Cc1cc(C)c(C#N)c(SCC(=O)NN2CC(=O)N(c3ccccc3F)CC2=O)n1` was tested, and the activation was 68.7% (active). In the case of `Cc1cccc(C)c1NC(=O)C(c1cccc(F)c1)N1CCN(C)CC1` (configuration not stated), the activation is reported as -0.04%. With `FC(F)(F)Oc1ccc(-c2cn3cccnc3n2)cc1` the activation was 34.6% (active). `COP(=O)(O)CNC(=O)OCc1ccccc1` showed an activation of -0.07%. In the case of `O=C(NCCCN1CCCC1=O)c1ccc(S(=O)(=O)Nc2ccccc2)cc1`, the activation is reported as -0.77%. Compound `CC(C)N1C(=O)c2ccccc2NC(=O)C1C(=O)NCc1cccs1` (configuration not stated) has an activation of 0%. `CC1CCN(c2oc(-c3ccccc3F)nc2C#N)CC1` showed an activation of -0.12%. `CCOC(=O)[C@@]12CN(C(=O)OC(C)(C)C)CC=C1N(Cc1ccc(OC)cc1)C(=O)[C@H]2CC(=O)NCc1ccc(OC)c(OC)c1` showed an activation of 0.61%. `COC(=O)Cc1nc2c(N)nc(N)nc2[nH]c1=O` was tested, and the activation was 29.9% (active). `COc1cccc(NC(=O)CN(C)C(=O)/C=C/c2cc(OC)ccc2OC)c1` was tested, and the activation was 58% (active). With `N#Cc1cnn2cc(CCN3CCOCC3)c(-c3ccc(F)cc3)nc12` the activation was 11.7%. Work on `Nc1nc2ncccn2c1-c1ccccc1` yielded an activation of 5.34%. Work on `Cc1oc2nc(SCC(=O)NCc3cccnc3)nc(N)c2c1C` yielded an activation of 0.33%. Compound `COc1ccc(CCNC(=O)CSc2nc3c([nH]2)c(=O)n(C)c(=O)n3C)cc1` has an activation of 0.4%. For `Cc1cc(C(=O)NN=C/C=C/c2ccco2)n[nH]1`, the activation was 0.51%. Work on `O=C1OCCN1C(=O)[C@H]1[C@H](c2ccc(Cl)cc2)C(c2cccc(Cl)c2)=NN1c1ccc(Br)cc1` yielded an activation of -322%. `COc1cccc(NC(=O)COc2cc(C)cc3oc(=O)cc(C)c23)c1` showed an activation of -0.24%. In the case of `COc1ccc(CN2C/C(=C/c3ccccc3)N3C(=O)C[C@@H](c4ccccc4)N=C23)c(OC)c1`, the activation is reported as -0.63%. `CCC(c1nnnn1Cc1ccco1)N(Cc1cc2cc(OC)ccc2[nH]c1=O)C1CCCCC1` (configuration not stated) was tested, and the activation was 1.29%. With `C=CCN1C(=O)[C@H](CC(=O)N2CCN(C(=O)OCC)CC2)[C@@]2(C(=O)OCC)CCCC=C12` the activation was -0.4%. `O=C(NC1CCCCN(Cc2ccc(Cl)cc2)C1=O)c1ccc(Br)cc1` (configuration not stated) showed an activation of -0.15%. Compound `Cc1c(OC(C)C(=O)N[C@@H](Cc2ccccc2)C(=O)O)ccc2c3c(c(=O)oc12)CCCC3` (some centres not stated) has an activation of -18.9%. `CCOCCCNC(=O)c1cc2c(=O)n3ccccc3nc2s1` was tested, and the activation was 40.6% (active). `COc1cc(C(=O)N2CCN(C)CC2)cc(OC)c1OC` was tested, and the activation was -0.27%. Work on `CCN(CC)C(=O)CC[C@@H]1CC[C@]2(CCCN(S(=O)(=O)C3CCCCC3)C2)O1` yielded an activation of -0.08%. `COc1ccc([C@H]2OC(=O)C[C@H]2C(=O)N2CCN(c3ccccc3F)CC2)cc1OC` showed an activation of -0.74%. `COc1cccc(-c2coc3cc4oc(=O)c(CC(=O)O)c(C)c4cc23)c1` showed an activation of 0.62%. Work on `CC[C@@H](C)[C@H](NC(=O)CCc1c(C)c2cc3c4c(oc3c(C)c2oc1=O)CCCC4)C(=O)O` yielded an activation of -2.12%. In the case of `O=C(O)c1ccc2c3c(cccc13)C(=O)N(OS(=O)(=O)c1ccccc1)C2=O`, the activation is reported as 105% (active). `COc1cccc(/C=C/C(=O)Nc2ccc3c(c2)OCCO3)c1` showed an activation of -0.23%. Compound `COC(=O)c1cc(S(=O)(=O)N2CCN(C(=O)C3CCCO3)CC2)cn1C` (configuration not stated) has an activation of -0.37%. In the case of `CCCn1c(=NC(C)=O)c(C(=O)OCC)cc2c(=O)n3ccccc3nc21`, the activation is reported as 24.2% (active). Compound `C=CCN1C(=O)[C@@H](CC(=O)NCCCCc2ccccc2)[C@]2(C(=O)OCC)CCCCC/C=C/12` has an activation of 0.05%. `O=C(CSc1nc2sc3c(c2c(=O)n1-c1ccccc1)CCCC3)NN=Cc1ccc(OCc2ccccc2)cc1` gave an activation of -0.01%. `COCC(C)OC(=O)c1c(N)n(CCCN2CCOCC2)c2nc3ccccc3nc12` (configuration not stated) was tested, and the activation was 16.3% (active). Compound `Cc1nn(Cc2ccccc2)c(C)c1C(=O)NCCCN1CCCC1=O` has an activation of -0.1%. Compound `Cc1cc(C)cc(NC(=O)N2CCC(N(C)CCC(C)C)CC2)c1` has an activation of -0.07%. In the case of `COC(=O)c1ccc(C2C3=C(Nc4nnnn42)c2ccccc2OC3)cc1` (configuration not stated), the activation is reported as 30.4% (active). `CC1CCCN(C(=O)c2cc(-c3ccco3)nc3ccccc23)C1` (configuration not stated) was tested, and the activation was 38.3% (active). `COc1ccc(S(=O)(=O)N2CCN(C(=O)N(C)C)C2C)cc1` (configuration not stated) was tested, and the activation was 0.63%. `COc1ccc(-c2cc(=O)oc3cc(OCC(=O)N(C)C4CCS(=O)(=O)C4)ccc23)cc1` (configuration not stated) was tested, and the activation was -0.13%. For `CCOC(=O)COc1cc(OCC(=O)OCC)c2c(=O)cc(-c3ccccc3)oc2c1`, the activation was 13.1% (active). For `Cc1cc(NC(=O)CCN2CCN(Cc3ccccc3)CC2)ccc1Br`, the activation was 0.91%. For `COc1ccc(-n2c(SCC(=O)OC(C)C)nnc2-c2ccccn2)cc1`, the activation was -0.5%. Compound `COc1ccc(N2CCN(CCNS(=O)(=O)c3ccc([N+](=O)[O-])cc3)CC2)cc1` has an activation of -0.14%. For `CCOC(=O)N1CCN(C(=O)C[C@H]2C[C@@]3(C(=O)OC)C(=C[C@H](C(C)(C)C)O[C@@H]3C)N(Cc3ccc(Cl)cc3Cl)C2=O)CC1`, the activation was 0.88%. In the case of `CN(C(=O)COc1ccccc1)c1nnc(-c2ccncc2)s1`, the activation is reported as 15.3% (active). Work on `CCc1nn(CC(=O)N2CCN(CC)CC2)c(=O)c2cccn12` yielded an activation of -0.55%. Work on `CCc1ccccc1NC(=O)CSc1nnc(-c2cccs2)o1` yielded an activation of 0.68%. With `Cc1c(C)c2c(OCC(=O)NCCCO)cc3c(c2oc1=O)CCC(C)(C)O3` the activation was 40.1% (active). For `CC(=O)N1C(=O)C2(Nc3ccccc3N2)c2ccccc21`, the activation was -5.83%. Compound `C=C(C)C1CC23C(=O)C4(C(=O)c5ccccc5)C[C@@]5(C)CCC(CC2C1(C)C)(C4=O)C35OC` (some centres not stated) has an activation of -0.91%. Compound `COC(=O)[C@]12C[C@H](CC(=O)NCc3ccccc3)C(=O)N(Cc3ccccc3)C1=C[C@H](COCc1ccccc1)O[C@@H]2C` has an activation of -0.24%.
